Columns and labels:
Details in all cases: concentration: 1 μM, replicates: in singlicate; n = 1
JNK3 = tested on: T1, JNK3
T1 construct: gene MAPK10

KIT-autoinhibited = tested on: KIT-autoinhibited
KIT = tested on: KIT
LATS1 = tested on: LATS1
LATS2 = tested on: LATS2
LCK = tested on: LCK
LIMK1 = tested on: LIMK1
LIMK2 = tested on: LIMK2
LKB1 = tested on: T2, LKB1
T2 construct: gene STK11

LOK = tested on: T3, LOK
T3 construct: gene STK10
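Note: KINOMEscan kinase panel screen.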

Structure (SMILES) | %Inh (JNK3) | %Inh (KIT-autoinhibited) | %Inh (KIT) | %Inh (LATS1) | %Inh (LATS2) | %Inh (LCK) | %Inh (LIMK1) | %Inh (LIMK2) | %Inh (LKB1) | %Inh (LOK)
NS(=O)(=O)c1cccc(N/C=C2\C(=O)Nc3ccc(S(=O)(=O)Cc4c(Cl)cccc4Cl)cc32)c1 [GSK398099] | 7% | 0% | 15% | 41% | 22% | 13% | 7% | 28% | 0% | 0%
O=C(Nc1n[nH]c2nc(-c3ccco3)c(Br)cc12)C1CCN(Cc2ccccc2)C1.O=C(O)[C@H](O)[C@@H](O)C(=O)O (stereo not shown) [SB-742034] | 13% | 7% | 22% | 0% | 0% | 5% | 0% | 0% | 37% | 0%
Cc1cnc(N)c(/C=C/c2cncc(C(=O)NCCc3ccc(Cl)cc3Cl)c2)c1.Cl [GSK190937] | 4% | 0% | 99.6% | 0% | 36% | 7% | 0% | 2% | 28% | 0%
CCn1c(-c2c(N)noc2C)nc2cnccc21 [SB-737856] | 9% | 0% | 0% | 0% | 0% | 10% | 3% | 100% | 0% | 0%
Cn1cncc1C(=O)NC1CCN(c2ccnc(Nc3ccc(F)cc3)n2)C1 (stereo not shown) [GSK1379717] | 13% | 0% | 17% | 25% | 0% | 4% | 0% | 2% | 0% | 0%
CS(=O)(=O)CCNCc1nc(-c2ccc3ncnc(Nc4ccc5c(cnn5Cc5ccccc5)c4)c3c2)cs1.Cl.Cl [GW569716] | 4% | 0% | 6% | 0% | 0% | 9% | 0% | 0% | 0% | 0%
O=C(Nc1n[nH]c2nc(-c3cccs3)c(Br)cc12)C1CC1 [SB-735297] | 9% | 0% | 5% | 11% | 3% | 16% | 26% | 0% | 0% | 18%
O=C1NC(=O)C(c2ccc(Cl)cc2)=C1Nc1cccc(Cl)c1 [SB-317651] | 54% | 15% | 0% | 0% | 9% | 0% | 0% | 7% | 23% | 0%
COC(=O)C(Cc1ccccc1)NC(=O)NC1CCN(c2ccnc(Nc3ccc(F)cc3)n2)C1 (stereo not shown) [GSK1379714] | 0% | 9% | 11% | 0% | 15% | 21% | 0% | 9% | 21% | 3%
COc1ccc(Nc2nccc(N3CCC(NC(=O)C(C)c4ccc(Cl)cc4)CC3)n2)cc1 (stereo not shown) [GSK1379812] | 10% | 0% | 15% | 32% | 100% | 38% | 2% | 18% | 11% | 0%
O=c1cc(N2CCOCC2)nc2n(Cc3ccccc3F)ccn12 [GSK2297428] | 0% | 0% | 7% | 0% | 0% | 28% | 0% | 1% | 5% | 0%
COc1ccc(Nc2nccc(N3CCC(NC(=O)C(C)c4ccc(Cl)cc4)C3)n2)cc1 (stereo not shown) [GSK1379735] | 0% | 5% | 31% | 4% | 0% | 33% | 19% | 0% | 0% | 0%
CC[C@@H]1CO[C@H](C(=O)Nc2ccccc2)CN1c1cc(-c2ccc3c(N)n[nH]c3c2)nc(NC)n1 [GSK2376236] | 0% | 0% | 17% | 0% | 0% | 30% | 1% | 9% | 5% | 0%
COc1nccc(-c2c(-c3ccc(F)cc3)ncn2CCCN2CCOCC2)n1 [SB-282852] | 51% | 20% | 0% | 0% | 27% | 25% | 0% | 0% | 0% | 45%
COc1ccc(Nc2nccc(NCCNC(=O)Nc3cc(C)ccc3C)n2)cc1 [GSK1379899] | 0% | 0% | 0% | 0% | 0% | 26% | 0% | 0% | 0% | 0%
COC(=O)C(NC(=O)NC1CCN(c2ccnc(Nc3ccc(F)cc3)n2)C1)c1ccccc1 (stereo not shown) [GSK1379712] | 0% | 5% | 29% | 13% | 5% | 18% | 17% | 10% | 15% | 0%
COc1ccc(Nc2nccc(N3CCC(NC(=O)c4cc5ccccc5s4)C3)n2)cc1 (stereo not shown) [GSK1379738] | 10% | 0% | 7% | 0% | 1% | 16% | 8% | 17% | 0% | 0%

Structure (SMILES) | %Inh (JNK3) | %Inh (KIT-autoinhibited) | %Inh (KIT) | %Inh (LATS1) | %Inh (LATS2) | %Inh (LCK) | %Inh (LIMK1) | %Inh (LIMK2) | %Inh (LKB1) | %Inh (LOK)
COc1ccc(Nc2nccc(-c3ccc(NC(=O)c4cc5cc(F)ccc5[nH]4)cc3)n2)cc1 [GSK1229496] | 3% | 0% | 11% | 0% | 1% | 0% | 38% | 7% | 15% | 0%
Cc1nccc(-c2c(-c3ccc(F)cc3)ncn2CCCN2CCOCC2)n1.Cl [SB-282975] | 43% | 9% | 0% | 0% | 0% | 27% | 11% | 10% | 0% | 9%
Cc1cccc2c(-c3ccncn3)c(-c3ccc(F)cc3)nn12 [GW515532] | 74% | 0% | 6% | 0% | 11% | 17% | 0% | 0% | 0% | 0%
CSc1ccc(-c2nc3n(c2-c2ccncc2)CCC3)cc1 [SKF-105561] | 59% | 0% | 0% | 31% | 13% | 0% | 0% | 0% | 0% | 8%
Cc1ccc(NC(=O)Nc2ccccc2F)cc1-c1ccc(C(=O)Nc2ccncc2)cc1 [GSK1398477] | 0% | 5% | 99.6% | 0% | 2% | 68% | 36% | 15% | 0% | 33%
CCCCc1nn2ncccc2c1-c1ccnc(NC2CC2)n1 [GW684374] | 82% | 0% | 67% | 0% | 0% | 17% | 33% | 34% | 0% | 0%
CNc1cc(-c2ccc3c(N)n[nH]c3c2)nc(N)n1 [GSK2224810] | 0% | 0% | 19% | 0% | 20% | 0% | 0% | 9% | 0% | 0%
FC(F)(F)c1ccccc1-c1cc(-c2c[nH]nc2-c2ccccn2)ccn1 [GW679396] | 40% | 0% | 3% | 0% | 0% | 17% | 0% | 0% | 11% | 0%
CNCc1ccc2nc(NC(=O)c3ccc(C(C)(C)C)cc3)cn2c1 | 14% | 20% | 69% | 2% | 6% | 2% | 5% | 0% | 31% | 0%
Cn1cncc1-c1cc2c(Nc3ccc(OCc4ccccc4)cc3)ncnc2cn1 [GW281179] | 1% | 0% | 39% | 0% | 0% | 24% | 11% | 6% | 0% | 0%
Fc1ccc(-c2nn3cccc(F)c3c2-c2ccncc2)cc1 [GW475620] | 97.4% | 0% | 3% | 12% | 0% | 18% | 0% | 0% | 0% | 8%
Cc1ccccc1-c1cc(-c2c[nH]nc2-c2ccccn2)ccn1 [GW680061] | 32% | 0% | 39% | 0% | 0% | 5% | 0% | 0% | 0% | 0%
Nc1cccc(-c2ccc3c(N)n[nH]c3c2)n1 [GSK2192730] | 0% | 0% | 14% | 0% | 17% | 0% | 0% | 2% | 7% | 0%
COc1cccc(C2=C(Nc3cc(Cl)c(O)c(Cl)c3)C(=O)NC2=O)c1 [SB-390767] | 15% | 0% | 0% | 1% | 0% | 0% | 31% | 0% | 0% | 0%
CNc1nc(-c2ccc3c(N)n[nH]c3c2)cc(N2C[C@@H](C(=O)Nc3ccccc3)CC[C@H]2C)n1 [GSK2298859] | 3% | 0% | 4% | 0% | 3% | 22% | 0% | 13% | 7% | 0%
Cc1ccccc1Cn1ccn2c(=O)cc(N3CCOCC3)nc12 [GSK2269905] | 1% | 1% | 14% | 0% | 0% | 16% | 18% | 0% | 0% | 0%
COc1ccc(CSc2nnc(-c3ccc4c(c3)CCO4)o2)cc1 | 0% | 0% | 0% | 0% | 0% | 0% | 0% | 0% | 6% | 0%

Source: publication PMC5540273 (PLoS ONE, 2017)
